# From PubChem
# This excerpt belongs to a sample that is enriched for hits.
# SF1 inhibitor = blocks the human nuclear receptor SF-1; Q13285; CHO-K1 Gal4-SF-1 LBD luciferase reporter; inhibition, % at 10 µM; actives 0.55% (n = 65,000);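 active means inhibition above the mean inhibition of all tested compounds plus 3 SD, cut at about 48% in these data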;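 further: 0% = SF-1 transfected cells with DMSO and 100% = mock-transfected cells lacking SF-1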
# Target sequence (Q13285 whole entry, looked up, the tested form may be a part): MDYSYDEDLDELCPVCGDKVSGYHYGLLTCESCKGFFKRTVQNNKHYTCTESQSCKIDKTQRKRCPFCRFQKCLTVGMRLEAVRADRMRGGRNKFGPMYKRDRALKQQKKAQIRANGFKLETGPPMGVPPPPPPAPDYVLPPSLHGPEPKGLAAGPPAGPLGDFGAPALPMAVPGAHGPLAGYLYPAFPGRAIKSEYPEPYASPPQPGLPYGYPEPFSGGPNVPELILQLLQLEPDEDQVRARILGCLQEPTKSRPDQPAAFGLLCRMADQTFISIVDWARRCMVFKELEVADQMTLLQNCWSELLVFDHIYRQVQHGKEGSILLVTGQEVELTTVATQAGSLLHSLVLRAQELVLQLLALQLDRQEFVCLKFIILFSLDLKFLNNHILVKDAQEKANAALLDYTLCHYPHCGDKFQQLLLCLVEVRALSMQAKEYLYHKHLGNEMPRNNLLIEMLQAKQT
# The depositor's hits bear a star.
SMILES,SF1 inhibitor
c1ccc(Cn2c(-c3ccco3)nc3nc4ccccc4nc32)cc1,-82
C=CCc1c(C)nc(SC)nc1Nc1ccc(C(C)=O)cc1,-14
CCSC1=C(C#N)C(c2ccccc2OC)CC(=O)N1 (stereo not drawn),-6
O=C(CSc1nnc(-c2cccnc2)n1Cc1ccco1)N1c2ccccc2Sc2ccccc21,11
Cc1ccc(C)c(S(=O)(=O)Nc2ccc(S(=O)(=O)Nc3onc(C)c3C)cc2)c1,7
CCCCOc1ccc(C(=O)O)cc1,12
Cn1nc(CC(=O)Nc2ccc(N3CCN(C(=O)OC(C)(C)C)CC3)cc2)c2ccccc2c1=O,63*
Cc1cccc(NC(=O)c2oc3c(c2C)C(=O)CC(C)(C)C3)n1,-10
NC(=O)CS(=O)(=O)c1nc2ccccc2n1Cc1ccccc1F,10
COC(=O)c1ccc(COc2ccc(-c3nn[nH]n3)cc2)cc1,-24
CC(C)CCn1c(CN2CCN(c3cccc(Cl)c3)CC2)nc2c1c(=O)n(C)c(=O)n2C,-6
COc1cccc(NC(=O)c2nc3ncccn3n2)c1,-10
O=C(NCc1ccco1)Nc1ccc(Br)cc1Cl,-60
Cc1nc2cc(Cl)c(Cl)cc2nc1C,-64
CNC(=O)CCc1nc(-c2ccc(C(C)(C)C)cc2)no1,88*
CCOC(=O)Cn1c(=O)oc2cc(S(=O)(=O)NCc3cccs3)ccc21,9
O=C(NC1CCCc2ccccc21)C1CCN(c2nnc(-n3cccc3)s2)CC1 (stereo not drawn),-24
C/C(N)=C(/C#N)C(=O)COC(=O)c1cc(C)n(-c2ccc(F)cc2)c1C,-65
COc1ccccc1N1CCN(C(=O)C2C3C=CC4(CN(Cc5ccccc5Cl)C(=O)C24)O3)CC1 (stereo not drawn),17
Cn1cccc1CNC(=O)Nc1ccc(Cl)c(Cl)c1,-66
Nc1ccc2oc(CCc3ccccc3)nc2c1,-79
COc1ccc(C2=NOC(C(=O)NCCCN3CCOCC3)C2)cc1 (stereo not drawn),-12
Cc1csc(NC(=O)c2ccoc2C)n1,-56
Cc1cc(C)n(-c2nc3c(c(=O)[nH]c(=O)n3C)n2CC(C)C)n1,-29
Cc1nc2ccc(NC(=O)Cn3cnc4c3c(=O)n(C)c(=O)n4C)cc2s1,3
SMILES,SF1 inhibitor
COc1ccc(C(=O)Nc2nc3ccccc3[nH]2)cc1OC,-50
COc1ccc(N2CCN(C(=O)CN3C(=O)C4CC=CCC4C3=O)CC2)cc1 (stereo not drawn),-4
CCCOc1ccc([C@@H]2C3CN(C(=O)OCC)CC=C3C(C#N)=C(N)C2(C#N)C#N)cc1OC (stereo partly drawn),6
O=C(Cc1ccc(Cl)cc1)Nc1ccc(N2CCN(C(=O)c3ccco3)CC2)cc1,10
O=C(c1ccc(F)cc1F)N(Cc1ccccn1)Cc1ccco1,-1
COC(=O)c1ccccc1NC(=O)Nc1cc(C)cc(C)n1,-8
Cc1cc(C(=O)Nc2cccc(C(=O)O)c2)oc1C,69*
CC1=CC(C)=Nc2ccc(C)cc2N1,-76
COCCN(CC(=O)Nc1ccc(F)cc1)S(=O)(=O)c1ccc(S(=O)(=O)N2CCCC2)cc1,3
CC1CCN(CCCNC(=O)c2ccc(CS(=O)(=O)Cc3ccccc3F)o2)CC1,-8
CC(=O)Nc1ccc(C(=O)Nc2ccc(S(=O)(=O)N3CCCC3)cc2)cc1,11
Cc1nnc(SC(=O)N2c3ccccc3Sc3ccccc32)s1,65*
COc1ccc2cc(C(=O)NCc3ccco3)c(=O)oc2c1,11
COC(=O)c1ccc(NC(=O)CN(c2ccc(OC)cc2)S(C)(=O)=O)cc1,-75
CCOc1ccc(N2C(=O)c3cccnc3C2Nc2ccc(C)cc2)cc1 (stereo not drawn),0
COCCCNc1oc(-c2ccccc2F)nc1C#N,-57
CCN1C(=O)/C(=C2/Sc3ccc(OC)cc3N2C)SC1=Nc1cccc(O)c1,51*
O=C(CCN1CCN(c2ccccc2)CC1)Nc1nccs1,8
COc1ccccc1C(=O)N1CCN(c2nc3cc(C)c(C)cc3cc2C#N)CC1,-19
CCOC(=O)c1ccccc1NC(=O)c1ccc(NS(C)(=O)=O)cc1,-3
COc1ccc(-c2cc(C(F)(F)F)nc(SCC(=O)Nc3cc(C)on3)n2)cc1OC,23
Clc1ccc(-c2nnc(NC3=NCCCCC3)o2)cc1,58*
Cc1cc(C)nc(Nc2nc(=O)c3ccccc3s2)n1,-31
Cn1nc(C(=O)NCC2CCCO2)c2ccccc2c1=O (stereo not drawn),6
CCOC(=O)N1CCN(S(=O)(=O)c2c(C)[nH]c(=O)[nH]c2=O)CC1,-5
SMILES,SF1 inhibitor
CC(C)c1nnc(NC(=O)C2CCN(c3nc4ccccc4s3)CC2)s1,-18
COc1ccc(-c2nnc(SCC(=O)c3cc(C)n(Cc4cccs4)c3C)o2)cc1,12
Cn1c(=O)c2c(nc(NCc3ccco3)n2C/C=C/c2ccccc2)n(C)c1=O,53*
Cc1cnc(C(=O)Nc2cccc3cccnc23)cn1,61*
Cc1noc(NS(=O)(=O)c2ccc(NC(=O)c3ccc(Br)o3)cc2)c1C,-3
O=c1cc(O)nc2n1CCCS2,-6
CN(C)c1ccc(-c2nn3c(-c4cccnc4)nnc3s2)cc1,4
O=C(Cn1nc(-c2ccc(Cl)cc2)ccc1=O)NCCN1CCOCC1,3
COC(=O)C1=C(CSc2nnnn2C)NC(=O)NC1c1cc(C)ccc1C (stereo not drawn),3
c1ccc2sc(NC3=NCN(Cc4ccc5c(c4)OCO5)CN3)nc2c1,7
COCCCNC(=O)CCN1C(=O)COc2ccccc21,9
COc1ccccc1-c1cn(S(=O)(=O)c2ccc(F)cc2)nc1N,9
c1ccc2nc(-c3nc4ccccc4[nH]3)ccc2c1,67*
CC(=O)c1ccc(Nc2ncnc3c2oc2ccccc23)cc1,-89
Cc1nc(NCc2ccco2)c2oc3ccccc3c2n1,18
COc1ccc(C(=O)NC(=O)Nc2cc(C)ccn2)cc1,89*
COc1cc2c(cc1NC(=O)c1ccc3c(c1)OCO3)oc1ccccc12,-54
COC(=O)c1c(C)[nH]c(C(=O)OCc2ccc(F)cc2)c1C,-60
Nc1nsc2ccccc12,58*
Cc1csc(NC(=O)Cc2nn(C)c(=O)c3ccccc23)n1,54*
Cc1ccc(-c2nc(-c3ccccn3)no2)cc1,92*
COCCn1c(C)cc(C(=O)CSc2nc3ccccc3c(=O)[nH]2)c1C,-8
CC(=O)/C=C(\C)Nc1ccc(-c2cnc(-c3ccccc3)o2)cc1,-57
O=C(O)CCC(=O)N1CCN(c2cccc(Cl)c2)CC1,-10
CCOC(=O)C(C)Oc1cccc2c(=O)n(CC(=O)NCc3ccc4c(c3)OCO4)ccc12 (stereo not drawn),83*
SMILES,SF1 inhibitor
Cc1ccc(C)c(CN2CCCNC2=O)c1,11
CCOc1ccc(OCc2cccc(C(=O)O)c2)cc1,95*
COC(=O)c1ccc(CSc2nc(C)nc3sc(C)c(C)c23)o1,16
Cc1cc(-c2ccco2)n(CC(=O)NCc2ccco2)n1,-12
CC1CCN(C(=O)c2ccc(NC(=O)C3CCCO3)cc2)CC1 (stereo not drawn),-6
COc1ccc(N2CCN(CCCNC(=O)C3CCCN(S(=O)(=O)c4cnc[nH]4)C3)CC2)cc1 (stereo not drawn),-14
COc1cc(CC(NC(C)=O)C(=O)NC2CCN(c3nc(C)cc(C)c3C#N)CC2)cc(OC)c1 (stereo not drawn),71*
